Results on 97 compounds are retold here after PubChem BioAssay AID504332 (National Center for Advancing Translational Sciences (NCATS), 2011).

About 31,000 (8.9%) of roughly 350,000 compounds were called active. Entries that show only a call come without a potency. About 15% were inconclusive and are not listed. The full list was thinned out, with actives kept by preference. Unmarked numbers belong to inactive results. The call rests on the fitted dose curve; in most records, active means well fitted inhibition curve with a large enough effect; inconclusive means small, poorly fitted or top-dose-only effect; inactive means no such curve, though single readings can be large or run the other way.
Potency means the concentration at half of the fitted maximal effect.

The experiment deals with Histone-lysine N-methyltransferase EHMT2 (Homo sapiens) (UniProt Q96KQ7). The experiment in a line: qHTS Assay for Inhibitors of Histone Lysine Methyltransferase G9a. Further: nearly all actives have a fitted effect of over 75% in size. As to conditions: G9a H3K9 monomethylation, AlphaScreen, 2 h; series mostly up to 59 µM. The gist of the method: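 G9a (20 nM) was preincubated 15 min with compound, then reacted 2 h at room temperature with 500 nM biotin-H3K9 peptide and 20 µM SAM. Monomethyl-H3K9 detected by AlphaScreen using anti-H3K9me1 antibody.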
Sequence of Histone-lysine N-methyltransferase EHMT2 (Homo sapiens) (Q96KQ7 913-1193 limits assumed): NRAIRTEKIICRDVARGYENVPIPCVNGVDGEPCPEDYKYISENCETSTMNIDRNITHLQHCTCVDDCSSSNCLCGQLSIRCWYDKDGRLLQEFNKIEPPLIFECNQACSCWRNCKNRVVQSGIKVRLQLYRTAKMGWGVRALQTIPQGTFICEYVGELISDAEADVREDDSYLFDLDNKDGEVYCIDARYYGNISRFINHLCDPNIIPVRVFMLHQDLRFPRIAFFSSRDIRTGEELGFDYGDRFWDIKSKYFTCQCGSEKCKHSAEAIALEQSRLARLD
As for `CCCc1c(C(=O)N/N=C(\C)CCc2ccc(OC)cc2)nnn1-c1nonc1N`, the Potency result was “inactive”.
Same read-out and setting: the same measure for `Cc1cccc(NC(=S)NCCc2ccc(F)cc2)c1C`: “inactive”.
`O=C(C1CCC1)N1CCN(S(=O)(=O)c2ccc([N+](=O)[O-])cc2)CC1`: the activity, negative = inhibition was -3.47% [at 12.7 µM].
Take `O=C(c1cc(-c2ccc(F)cc2)on1)N1CCN(c2ccc(F)cc2)CC1`: the Potency entry is “inactive”.
Still for that read-out and setting: the same measure for `O=C(Nc1ccc(F)cc1)N1CCN(c2ccc(F)cc2)CC1`: “inactive”.
For the compound `COc1ccc(C(=O)NC2CCN(C(=S)Nc3ccccc3)CC2)cc1`, the Potency entry was “inactive”.
On the same count and under the same terms, under `CC(Cc1ccccc1)C(=O)N(C)Cc1ccccc1` (configuration not stated) stands “inactive”; under `CCN(CC)S(=O)(=O)c1ccc(C)c(NC(=O)COc2ccc(Br)cc2Cl)c1`, “inactive”; under `COc1ccccc1CNS(=O)(=O)c1cc(C(=O)NCc2ccccn2)c(Cl)cc1Cl`, “inactive”.
Same read-out and setting: under `COc1ccc(Cn2ccn(Cc3cccc(OC)c3)c(=O)c2=O)cc1` stands “inactive”; under `CCc1ccc(NC(=O)C2CCCN2S(=O)(=O)c2ccc3nc(-c4ccccc4)[nH]c3c2)cc1` (configuration not stated), “inactive”.
Same read-out and setting: the same measure for `O=C(CN1C(=O)COc2ccc(Cl)cc21)N1CCOCC1`: “inactive”; for `CC(=N\NC(=O)c1cc(Br)ccc1O)/C(=N/O)C(=O)Nc1ccccc1`: “inactive”.
With `CCSc1nsc(NC(=O)Nc2ccccc2OC)n1`, the activity, negative = inhibition was 27.7% [at 102 µM].
`Cc1nnc(SCC2=C(C(=O)O)N3C(=O)C(NC(=O)Cn4nc(C)c(Cl)c4C)C3SC2)s1` (configuration not stated): the Potency was 31.6 µM (active).
Consider `Cc1nc2ccccn2c(=O)c1NC(=O)c1c(F)cccc1F`, for which the Potency result was “inactive”.
Same read-out and setting: the same measure for `CCOC(=O)C1(CCOc2ccccc2)CCN(Cc2ccc(C#CCCO)cc2)CC1`: “inactive”.
Still for that read-out and setting: the same measure for `CC(c1ccccn1)N(C)C(=O)c1ccc2nc(Cc3cccc(Cl)c3)oc2c1` (configuration not stated): “inactive”.
With `CCOc1ccc(C(=O)Nc2cc(OC)ccc2OC)cc1`, the Potency entry was “inactive”.
For `O=C(Nc1ccc(Cl)c(Cl)c1)c1ccccc1NC(=O)C1CC=CCC1C(=O)O` (configuration not stated), the Potency entry was “inactive”.
Same read-out and setting: under `COc1ccc(C)cc1NC(=O)CNCc1cccs1` stands “inactive”.
As to `CCC(=O)Nc1ccc(S(=O)(=O)Nc2c(NC)c3ccccc3oc2=O)cc1`, the Potency result is “inactive”.
Still for that read-out and setting: the same measure for `CCN(C(=O)CSc1nnc(C)n2c1cc1occc12)c1ccccc1`: “inactive”.
For `O=C(COC(=O)c1ccccc1Br)Nc1nnc(-c2ccccc2)o1`, the activity, negative = inhibition was -5.03% [at 102 µM].
On the same count and under the same terms, the same measure for `Cc1cc(C)n2nc(C(=O)OCC(=O)N(C)CC(=O)Nc3ccc(F)cc3)nc2n1`: -2.62% [at 12.7 µM]; for `CC1CCCCC1NC(=O)c1cn(C)c2ccc(S(=O)(=O)N3CCOCC3)cc2c1=O` (configuration not stated): -4.36% [at 102 µM].
`CCOc1ccccc1C(=O)Nc1ccc2c(c1)N(C)C(=O)c1ccccc1S2`: the Potency entry is “inactive”.
Consider `COc1ccccc1C(CNC(=O)c1cccc(NS(=O)(=O)c2ccc(Br)cc2)c1)N(C)C` (configuration not stated), for which the Potency entry was “inactive”.
Same read-out and setting: under `O=C(CCCN1C(=O)/C(=C/c2cccs2)SC1=S)Nc1ccc(O)cc1` stands “inactive”; under `O=C(O)c1cc2c(cc1NC(=O)c1c(F)cccc1Cl)OCCCO2`, “inactive”.
Turning to `COc1cccc(C2/C(=C(/O)c3ccncc3)C(=O)C(=O)N2CCCN(C)C)c1` (configuration not stated), the Potency result is “inactive”.
As for `COc1ccccc1N1CCN(CC(=O)NCCc2ccc(S(N)(=O)=O)cc2)CC1`, the activity, negative = inhibition was 1.17% [at 102 µM].
Consider `COc1ccc(-n2nnnc2CNC(=O)c2ccc3ccccc3c2)cc1`, for which the Potency entry is “inactive”.
With `O=C(/C=C/c1ccccc1)c1ccccc1O`, the Potency was 44.7 µM (active).
Still for that read-out and setting: the same measure for `CCOc1ccc(C(=O)c2cn(Cc3ccccc3OC)c3ccc(F)cc3c2=O)cc1`: “inactive”.
The same measure, in the same setting: the same measure for `O=C(c1cccs1)N1CCN(Cc2ccc3c(c2)OCO3)CC1`: 56.2 µM (active); for `COc1ccc(CNC(=O)CSCc2nc(-c3ccccc3F)oc2C)cc1`: “inactive”.
As to `O=C1C(=O)N(CCCN2CCOCC2)C(c2ccc([N+](=O)[O-])cc2)/C1=C(\O)c1ccc2c(c1)OCCO2` (configuration not stated), the activity, negative = inhibition is -12.3% [at 0.0925 µM].
As to `COc1cccc(N2CCN(S(=O)(=O)c3cc(Br)cc4c3N(C(=O)C3CC3)CC4)CC2)c1`, the Potency was 7.94 µM (active).
With `CC1CCN(C(=O)/C(=C\c2ccccc2)NC(=O)c2ccccc2)CC1`, the activity, negative = inhibition is 4.64% [at 102 µM].
For `CCCCCC(=O)NC(=S)NNC(=O)c1ccc([N+](=O)[O-])cc1`, the Potency is 8.91 µM (active).
Same read-out and setting: the same measure for `COc1ccc(NC(=O)CN(C)C(=O)c2ccc(COc3ccccc3)o2)cc1`: “inactive”; for `C[C@H]1[C@H]2c3nc4ccccc4n3C[C@H]1ON2C1CCCCC1`: “inactive”.
Same read-out and setting: the same measure for `CS(=O)(=O)Nc1ccc(C2=NN(S(C)(=O)=O)C(c3cccs3)C2)cc1` (configuration not stated): “inactive”.
On the same count and under the same terms, the same measure for `CCS(=O)(=O)Nc1ccc(C2=NN(C(C)=O)C(c3cccs3)C2)cc1` (configuration not stated): “inactive”; for `CCn1c(=N)n(CC(=O)c2cccc(OC)c2)c2ccccc21`: 44.7 µM (active); for `CCCCN(CCCC)CCCNC(=O)CN1C(=O)COc2ccc(S(=O)(=O)N3CCC(C)CC3)cc21`: “inactive”.
`CCS(=O)(=O)C1=NSC2=NC(=O)/C(=C\c3cc(C)n(-c4cccc(OC)c4)c3C)C(=N)N21`: the Potency result is “inactive”.
Still for that read-out and setting: under `CC(Oc1ccc(F)cc1)C(=O)Nc1ccccc1C(=O)NC1CC1` (configuration not stated) stands “inactive”; under `Cc1ccc(CS(=O)(=O)CCC(=O)NCc2ccc(F)cc2)cc1`, “inactive”.
On the same count and under the same terms, the same measure for `CCCN(CCC)C(=O)C(Cc1ccccc1)NS(=O)(=O)c1ccc2c(c1)c(=O)n(C)c(=O)n2C` (configuration not stated): “inactive”; for `Cc1cc(-c2csc(N)n2)c(C)n1-c1ccccc1`: 11.2 µM (active); for `N#C/C(=C\N1CCOCC1)S(=O)(=O)c1ccc(Cl)cc1`: “inactive”.
Still for that read-out and setting: under `O=C(NCCCn1ccnc1)c1ccccc1F` stands “inactive”.
As to `CC(C)(C)NS(=O)(=O)c1ccc(NC(=O)C2CCCO2)cc1` (configuration not stated), the activity, negative = inhibition was 51.9% [at 102 µM].
As for `CCN(Cc1ccccc1)S(=O)(=O)c1cc2c3c(c1)CCN3C(=O)CC2`, the activity, negative = inhibition was -8.04% [at 102 µM].
On to `CN(C(=O)CC1C(=O)NCCN1Cc1ccc(F)cc1Cl)C1CCCCC1` (configuration not stated), for which the Potency result was “inactive”.
On to `O=C(Nc1cccc2cccnc12)c1cccc(N2C(=O)CCC2=O)c1`, for which the Potency result was “inactive”.
On the same count and under the same terms, under `COc1cc(C(=O)Nc2cc(C(F)(F)F)ccc2-n2cncn2)cc(OC)c1OC` stands “inactive”; under `COc1ccc(-c2nc3c(c(SCC(=O)Nc4ccc(C(=O)O)cc4)n2)Cc2ccccc2O3)cc1`, 11.2 µM (active).
`COc1ccc(/C=N/N=C2/C(=O)Nc3ccccc32)cc1O`: the Potency result was “inactive”.
As for `Cc1cc(C)c2c(-c3ccc(F)cc3)c(C#N)c(=O)n(C)c2n1`, the activity, negative = inhibition is -7.15% [at 102 µM].
With `Cc1onc(-c2ccccc2Cl)c1C(=O)OCc1nnc(-c2ccccc2)o1`, the activity, negative = inhibition is 28.6% [at 102 µM].
As to `O=C(/C=C/c1ccccc1)N/C(=C/c1ccccc1)C(=O)Nc1ccccc1O`, the activity, negative = inhibition is -41.1% [at 102 µM].
Turning to `COC(=O)c1cc(C(=O)NC(C)C2CC3CCC2C3)cc([N+](=O)[O-])c1` (configuration not stated), the activity, negative = inhibition was -43.7% [at 102 µM].
Still for that read-out and setting: under `CCN(CC(=O)Nc1c(F)cccc1F)C(=O)C1CCC1` stands -3.45% [at 102 µM].
With `C=C(C)COc1ccc(-c2ncncc2-c2ccc(OC)cc2)c(O)c1`, the Potency result is “inactive”.
As to `Cc1ccc(C(=O)Nc2cccc3ncccc23)cc1[N+](=O)[O-]`, the activity, negative = inhibition is 35.3% [at 12.7 µM].
Regarding `Cc1nc2ccccc2n1CC(=O)N/N=C/c1cccnc1`, the activity, negative = inhibition was -0.153% [at 102 µM].
Turning to `COc1cc(/C=C/C2=CC(C)(C)NC(=S)N2)cc(OC)c1OC`, the Potency is 39.8 µM (active).
On the same count and under the same terms, the same measure for `C/C(=N\NC(=O)NC1CCCCC1)c1ccc(OC(F)F)cc1OC(F)F`: “inactive”.
Same read-out and setting: the same measure for `Cc1ccc(/C=N/NC(=O)Cn2ccc(C(F)(F)F)n2)o1`: “inactive”; for `O=C(c1ccc(C(F)(F)F)cc1)N1CCC(c2nc(-c3ccc(S(=O)(=O)N4CCCC4)cc3)no2)CC1`: “inactive”.
Same read-out and setting: the same measure for `COc1ccccc1N1CCN(Cc2ccc(OC)c3ccccc23)CC1`: 8.91 µM (active).
For `COCCCNC(=O)/C(C#N)=C/c1c(N2CCCCCC2)nc2ccccn2c1=O`, the activity, negative = inhibition was 7.66% [at 2.33 µM].
Turning to `Cc1ccc(S(=O)(=O)NCC(=O)N(CC(=O)NCC2CCCO2)c2cccc(F)c2)cc1` (configuration not stated), the Potency result was “inactive”.
Turning to `CC1CCN(S(=O)(=O)c2ccc3c(c2)N(CC(=O)NCCc2ccccc2)C(=O)CO3)CC1`, the Potency entry was “inactive”.
Regarding `Cc1ccnc(NS(=O)(=O)c2ccc(NC(=O)c3oc4ccccc4c3C)cc2)n1`, the Potency is 25.1 µM (active).
On the same count and under the same terms, the same measure for `O=C(NCCN1CCOCC1)c1ccc2c(c1)ncn2C1CCCC1`: “inactive”; for `CC(=O)Nc1cccc(/C(C)=N/NC(=O)c2ccccc2Cl)c1`: “inactive”.
`Cn1nc(-c2ccccc2)c(-c2ccccc2)c(C(=O)Nc2ccc(S(N)(=O)=O)cc2)c1=O`: the Potency result was “inactive”.
The same measure, in the same setting: the same measure for `O=S1(=O)CCN(Cc2ccccc2Cl)CC1`: “inactive”; for `CC1(C)Cc2c(C#N)c(SCc3nc4ccccc4[nH]3)nc(N3CCOCC3)c2CO1`: 39.8 µM (active); for `S=c1[nH]nc(COc2ccccc2)n1-c1ccccc1`: 2.51 µM (active).
Consider `COc1ccc(C(=O)Nc2ccccc2C(=O)NCc2ccco2)cc1`, for which the Potency entry is “inactive”.
For `O=C(CN1CCCSc2ccccc21)N1CCN(S(=O)(=O)c2cccc(F)c2)CC1`, the activity, negative = inhibition was 15.4% [at 12.7 µM].
As to `O=C(Nc1nnc(C2=COCCO2)o1)c1ccc([N+](=O)[O-])s1`, the Potency was 44.7 µM (active).
Still for that read-out and setting: under `CC(C)c1nc(CNC(=O)CC2C(=O)NCCN2Cc2ccoc2)cs1` (configuration not stated) stands “inactive”; under `CN(CCc1ccccn1)C(=O)c1ccc(OC2CCN(CCc3ccccc3)CC2)cc1`, “inactive”.
Take `COc1ccc2c(c1)C=C(C(=O)NCc1cc(Br)ccc1OC)CO2`: the Potency entry is “inactive”.
Consider `O=C(Cn1c(=S)nc2ccccn21)N1CCc2ccccc2C1`, for which the Potency is 12.6 µM (active).
Still for that read-out and setting: the same measure for `CCCOC(=O)CC1C(=O)NCCN1Cc1ccc(F)cc1` (configuration not stated): “inactive”.
Same read-out and setting: under `Cc1cnc(CN(C)C(=O)CC2C(=O)NCCN2Cc2cccc(F)c2F)[nH]1` (configuration not stated) stands “inactive”; under `CCCC(=O)N(CCN1CCOCC1)c1nc2ccc(OCC)cc2s1`, “inactive”.
In the case of `Cc1cccc(-n2c(Cc3cc(=O)[nH]c(=O)[nH]3)nnc2SCC(=O)Nc2cccc(C(F)(F)F)c2)c1`, the activity, negative = inhibition was 15.1% [at 102 µM].
As for `COc1ccc(-c2ccc(CNCCCN3CCOCC3)o2)cc1Cl`, the Potency is 50.1 µM (active).
On the same count and under the same terms, the same measure for `Cc1csc(SCC(=O)N(c2ccccc2)C(C)C)n1`: “inactive”.
